From PubChem BioAssay (Tox21)
Where “and” joins values, the source holds several entries; their conditions need not be identical. Equal values may be shown once. Results filed as inconclusive are left out. A call without a number means that no potency is given here. Where a structure was tested more than once in an assay, its records may differ in their call. Calls of active or inactive are those of the source. The call rests on the fitted dose curve; in most records, active means well fitted cell-killing curve with a large enough effect in the repeat runs; inconclusive means weak or mixed curves, or effect the other way; inactive means no such curve, though single readings can be large or run the other way.
Potency means the concentration at half of the fitted maximal effect.

Assay: qHTS assay to identify aromatase inhibitors - cell viability counter screen (AID 743084);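 further: cells stimulated with testosterone during compound exposure; nearly all actives have a fitted effect of over 55% in size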
Conditions: MCF-7 aro ERE viability, CellTiter-Fluor, 24 h; series mostly up to 70.3 µM
With `CC(C)(c1cc(Cl)c(O)c(Cl)c1)c1cc(Cl)c(O)c(Cl)c1` the Potency was “inactive”.
With `COc1ccc(C(CN(C)C)C2(O)CCCCC2)cc1` (stereo not given) the Potency was “inactive”.
In the case of `CN(C)c1ccc(C(=O)c2ccc(N(C)C)cc2)cc1`, the Potency was “inactive”.
With `Nc1ccncc1` the Potency was “inactive”.
For `CCCCCCCCC(=O)NCc1ccc(O)c(OC)c1`, the Potency was “inactive”.
For `CC(C)c1ccc(CO)cc1`, the Potency was “inactive”.
In the case of `Oc1c(Cl)c(Cl)c(Cl)c(Cl)c1Cl`, the Potency was “inactive”.
In the case of `O=C(O)C(F)(F)C(F)(F)C(F)(F)C(F)(F)C(F)(F)C(F)(F)C(F)(F)F`, the Potency was “inactive”.
With `NNC(=S)NN` the Potency was “inactive”.
In the case of `Nc1ccc(Cl)cc1N`, the Potency was “inactive”.
In the case of `CCCCOCCOP(=O)(OCCOCCCC)OCCOCCCC`, the Potency was “inactive”.
With `C=CCc1ccc2c(c1)OCO2` the Potency was “inactive”.
With `S=C1NCCN1` the Potency was “inactive”.
With `Oc1cc(Cl)ccc1Oc1ccc(Cl)cc1Cl` the Potency was “inactive and 22.2 µM (active)”.
With `C1=Cc2cccc3cccc1c23` the Potency was “inactive”.
In the case of `C#CCOS(=O)OC1CCCCC1Oc1ccc(C(C)(C)C)cc1` (stereo not given), the Potency was 21.7 µM (active) and 6.86 µM (active).
With `Nc1ccc(-c2ccccc2)cc1` the Potency was “inactive”.
With `Nc1ccc(-c2ccc(N)c(N)c2)cc1N` the Potency was 54.3 µM (active) and inactive.
In the case of `O=C1C=CC(=O)C=C1`, the Potency was “inactive”.
With `O=Cc1ccco1` the Potency was “inactive”.
In the case of `O=C(CCl)c1ccccc1`, the Potency was “inactive and 61.1 µM (active)”.
With `C[C@]12CCC(=O)C[C@@H]1CC[C@@H]1[C@@H]2CC[C@]2(C)[C@@H](O)CC[C@@H]12` the Potency was “inactive”.
With `CCC(C)(c1ccc(O)cc1)c1ccc(O)cc1` the Potency was “inactive”.
With `N#Cc1cc(Br)c(O)c(Br)c1` the Potency was “inactive”.
For `CC(C)=CC1C(C(=O)OCc2coc(Cc3ccccc3)c2)C1(C)C` (stereo not given), the Potency was “inactive”.
